Test results taken from PubChem BioAssay (NCI).
Several values for one entry are separate records, joined by “and”; a condition that tells them apart may be missing. Equal entries are not always repeated. This is part of a sample that, as a whole, favours compounds with a hit. Of some 83,000 tested, about 20% had one in any assay.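 Note: values are percent growth. 100 is the growth of untreated cells, values between 100 and 0 indicate rising inhibition; between -100 and 0 indicates cell death.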 Values without a mark were called inactive. Activity calls are given as the source filed them. The calls were made as follows: active = growth percent below 10; inactive = the rest.

system: HCT-116 colon; assay: NCI-60 one-dose screen, 48 h (100 = growth as untreated, 0 = no growth, -100 = all killed); details: 10 µM unless noted

| Compound | growth |
| --- | --- |
| N#Cc1cc(-c2ccc3ncnc(N4CCc5cc(F)c(Cl)cc54)c3c2)cnc1N | 33.2% |
| Cn1cc(Nc2ncnc(-c3ccc(N4CCCC4)c(C#N)c3)n2)cn1 | 51.2% |
| CN(C)CCCc1ccc(Nc2cnn(C)c(=O)c2Cl)cc1 | 95.5% |
| O=Cc1cncc(-c2ccc3ncnc(N4CCc5cc(F)c(Cl)cc54)c3c2)c1 | 33.7% |
| N#CC1=C(c2cccs2)Nc2c(c(-c3ccccc3)nn2-c2ccccc2)C12C(=O)Nc1ccccc12 (stereo not given) | 5.53% (active) |
| O=C(CSc1nc2sc3c(c2c(=O)n1-c1ccc(Cl)cc1)CCCC3)NNC(=O)c1ccc(F)cc1 | 78.3% |
| COc1ccc(-c2cc(-c3cc(OC)c(OC)c(OC)c3)[nH]c(=O)c2C#N)cc1 | 34.7% |
| CC(=O)Nc1cccc(-n2c(COc3ccc(Br)cc3)nc3ccccc32)c1 | 101% and 102% |
| Cc1cc(Cl)ccc1NC(=O)Nc1ccc(-c2ccc3c(c2)NC(=O)/C3=C\c2ccc[nH]2)cc1 | 108% |
| Nc1cc(-c2c[nH]c3ccc(Br)cc23)nc2cc(-c3c[nH]c4ccccc34)nn12 | -78% (active) |
| CCc1ccc(SC2c3cc(OC)ccc3Oc3nc(N)c(C#N)c(N)c32)cc1 (stereo not given) | -96% (active) |
| COc1ccc(C(=O)NNC(=O)CSc2nc3sc4c(c3c(=O)n2-c2ccc(Cl)cc2)CCCC4)cc1 | 72.7% |
| CNc1nc2ccccc2n2c(-c3ccc(O)c(O)c3)cnc12 | 2.74% (active) |
| CN(CCSSCCN1CCOCC1)C(=O)Oc1cc2c(c3ccccc13)[C@H](CCl)CN2C(=O)c1cc2cc(OCCCN3CCC3)ccc2[nH]1 | -49.1% (active) |
| Cn1cc(-c2cc(N)n3nc(-c4c[nH]c5ccc(F)cc45)cc3n2)c2cccnc21 | -91.4% (active) |
| O=C(Cn1c(-c2ccccc2)nc2ccccc21)N=Nc1c(O)[nH]c2ccc(Br)cc12 | 1.09% (active) |
| O=C(NN1C(=O)/C(=C/C=C/c2ccc([N+](=O)[O-])o2)SC1=S)c1ccncc1 | -41.5% (active) |
| CCCCCCCCCc1ccc(C(=O)Nc2cc(C)ccc2C(=O)OC)cc1 | 96.7% |

| Compound | growth |
| --- | --- |
| COc1ccc(N=Nc2c(N)nn3c(-c4ccc([N+](=O)[O-])cc4)ccnc23)cc1 | 97.9% |
| COc1ccc2[nH]c(O)c(N=Nc3nc(-c4ccc(Cl)cc4)cs3)c2c1 | -74.9% (active) |
| C[C@@H](Nc1c(C#N)cnc2ccc(-c3cnc4[nH]ncc4c3)cc12)c1ccccc1 | 20.2% |
| CS(=O)(=O)Nc1cccc(-n2c(COc3ccc(OC(F)(F)F)cc3)nc3ccccc32)c1 | 85.9% and 104% |
| Cc1cc(C(NC(=O)CCCCCNc2cccc3c2C(=O)N(C2CCC(=O)CC2=O)C3=O)c2cccc(N(C)C)c2)c(O)c2ncccc12 (stereo not given) | 13.8% |
| COc1ccc(S(=O)(=O)Nc2ccc(-c3ccc4c(c3)NC(=O)/C4=C\c3ccc[nH]3)cc2)cc1OC | 19% |
| COc1ccc(-c2nc3ccccc3n2CC(=O)N=Nc2c(O)[nH]c3ccc(OC)cc23)cc1 | 1.32% (active) |
| Cc1ccc(C(C(=O)NC2CCCCC2)N(Cc2ccccc2Cl)C(=O)c2ccc(CN3CCOCC3)o2)o1 (stereo not given) | 89.1% |
| COc1ccc(N=Nc2c(N)nn3c(-c4ccc(OC)c(OC)c4)ccnc23)cc1 | 72.5% |
| Cc1ccc(Cl)cc1NC(=O)N/C(N)=N/c1nc2ccccc2s1 | -51.9% (active) |
| N#Cc1cc(-c2ccnc(Nc3ccc(N4CCN(C5COC5)CC4)cc3)n2)ccc1N1CCCC1 | 49% |
| COc1ccc(-c2nc3ccc(-c4nnc(SCC(=O)Nc5ccc(/C(C)=N\O)cc5)o4)cc3[nH]2)cc1 | 70.5% |
| O=C1/C(=C/c2cnc(-c3ccccc3)s2)SC(=S)N1Cc1ccc2c(c1)OCO2 | 69.4% |
| Cc1nn(-c2ccccc2)c2ncn(CC(=O)N/N=C/c3ccccc3O)c(=O)c12 | 18.5% |
| COc1ccc(C2=NN(C(=O)[C@H]3[C@@H](c4ccco4)c4sc(=O)[nH]c4S[C@@H]3C)C(c3ccc4ccccc4c3)C2)cc1 (stereo not given in full) | 16.1% |
| CCc1ccccc1NC(=O)N/C(N)=N/c1nc2ccccc2s1 | -26.2% (active) |
| O=C(Nc1ccc(Cl)c(C(F)(F)F)c1)N1CCN(c2cc(-c3cn(-c4ccccc4)nc3-c3cccc(O)c3)ccn2)CC1 | 4.83% (active) |
